Compound activity deposited in PubChem BioAssay by The Scripps Research Institute Molecular Screening Center.
An excerpt weighted towards active compounds, which were near 3% of everything screened.
PAFAH2 inh: PAFAH2 enzyme inhibitors, primary screen, biochemical, fluorescence polarization, human; Platelet-activating factor acetylhydrolase 2, cytoplasmic (Homo sapiens), Q99487; recombinant PAFAH2, FP-rhodamine activity probe; inhibition, % at 3.39 µM; hit rate 0.99% among 340,000;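 active = inhibition above the mean over all tested compounds plus 3 SD, cut at about 30% in these data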;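 note: inhibitors block probe labeling of enzyme so polarization drops; 0% = enzyme with DMSO and 100% = wells lacking PAFAH2 protein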
pPAFAH inh: pPAFAH enzyme inhibitors, primary screen, biochemical, fluorescence polarization, human. Platelet-activating factor acetylhydrolase (Homo sapiens), Q13093. inhibition, % at 3.39 µM. recombinant pPAFAH, FP-rhodamine probe fluorescence polarization. hit rate 1.5% among 330,000. AID 463082, 2010;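 active = inhibition above the mean inhibition across the screen plus 3 SD, cut at about 25% in these data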;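 note: inhibitors block binding of the rhodamine activity-based probe so polarization drops; 0% = enzyme with DMSO and 100% = wells lacking pPAFAH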
PAFAH1B3 inh: PAFAH1B3 enzyme inhibitors, primary screen, biochemical, fluorescence polarization, human; Platelet-activating factor acetylhydrolase IB subunit alpha1 (Homo sapiens), Q15102; recombinant PAFAH1B3, FP-rhodamine probe; inhibition, % at 3.39 µM; hit rate 0.28% among 340,000; AID 492972, 2010;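 active = inhibition above the screen-wide average of all tested compounds plus 3 SD, cut at about 25% in these data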;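 note: 0% = enzyme with DMSO only and 100% = wells lacking PAFAH1B3 protein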
Target sequence (Q15102 whole entry, looked up): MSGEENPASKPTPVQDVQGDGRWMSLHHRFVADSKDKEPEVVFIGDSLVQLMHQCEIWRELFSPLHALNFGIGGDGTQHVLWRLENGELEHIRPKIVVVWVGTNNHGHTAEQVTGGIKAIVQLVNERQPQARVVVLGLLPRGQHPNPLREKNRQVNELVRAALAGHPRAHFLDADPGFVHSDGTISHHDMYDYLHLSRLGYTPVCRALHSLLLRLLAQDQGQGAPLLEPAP
PP5 primary: PP5 phosphatase inhibitors, primary screen, biochemical, fluorescence; Serine/threonine-protein phosphatase 5 (Homo sapiens), P53041; purified PP5c, OMFP substrate fluorescence; inhibition, % at 6.7 µM; hit rate 0.18% among 320,000; AID 1987, 2009;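 active = inhibition above the campaign's mean inhibition across all tested compounds plus 3 SD, cut at about 9.5% in these data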;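 note: 0% = DMSO only and 100% = 100 µM cantharidin control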
Fh CTSL1 inh: Fasciola hepatica cathepsin L1 inhibitors, primary screen, counter-screen for PFM18AAP inhibitor project, biochemical, QFRET, fluorogenic peptide substrate; recombinant F. hepatica cathepsin L1, Z-Leu-Arg-MCA fluorescence; inhibition, % at 5.96 µM; hit rate 0.49% among 300,000; AID 1906, 2009;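 active = inhibition above the mean of all tested compounds plus 3 SD, set per screening campaign, cut at about 17% in these data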;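 note: 0% = plate median of test compound wells and 100% = 1 µM Z-Phe-Ala-diazomethylketone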
PAFAH1B2 inh: PAFAH1B2 enzyme inhibitors, primary screen, biochemical, fluorescence polarization, human; hit rate 1.2% among 340,000; recombinant PAFAH1B2, FP-rhodamine activity probe; inhibition, % at 3.39 µM; AID 492953, 2010;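 active = inhibition above the mean of all tested compounds plus 3 SD, cut at about 24% in these data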;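 note: 0% = enzyme with DMSO and 100% = wells lacking PAFAH1B2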
Target sequence (P68402 whole entry, looked up): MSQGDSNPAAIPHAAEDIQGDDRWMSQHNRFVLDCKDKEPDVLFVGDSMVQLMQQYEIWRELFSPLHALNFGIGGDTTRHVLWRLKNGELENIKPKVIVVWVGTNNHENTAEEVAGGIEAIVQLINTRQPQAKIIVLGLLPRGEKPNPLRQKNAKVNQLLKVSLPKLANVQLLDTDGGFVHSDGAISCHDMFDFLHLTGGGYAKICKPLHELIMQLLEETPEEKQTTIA
pPAFAH FP conf: pPAFAH (PLA2G7) enzyme inhibitors, confirmation, biochemical, fluorescence polarization, human; shares compounds with pPAFAH inh; recombinant pPAFAH, FP-Rh probe fluorescence polarization; inhibition, % at 3.39 µM; hit rate 72% among 2,300; AID 463230, 2010;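 active = mean inhibition of the triplicate above the hit cutoff set for the earlier primary screen, cut at about 25% in these data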;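 note: 0% = enzyme with DMSO and 100% = wells lacking pPAFAH enzyme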
* hit, by the source's call.

What do the screens show for `Cc1ccc(C(=O)NNC(=O)CCCN2C(=O)/C(=C/c3ccccc3Cl)SC2=S)cc1`?
PAFAH2 inh: 3.5; pPAFAH inh: 46.1*; PAFAH1B3 inh: -11.8; PP5 primary: 2.0; Fh CTSL1 inh: 0.4; PAFAH1B2 inh: 1.9; pPAFAH FP conf: 53.1*

How did CCC(=Nc1ccc(N)cc1)C1=C(O)C(C(=O)OC)C(C)(C)CC1=O (configuration not stated) do in these assays?
PAFAH2 inh: 9.2; pPAFAH inh: 58.0*; PAFAH1B3 inh: 12.3; PP5 primary: 4.8; Fh CTSL1 inh: 5.9; PAFAH1B2 inh: -2.0; pPAFAH FP conf: 0.6

How did O=C(N/N=C/c1ccc([N+](=O)[O-])o1)c1ccc(NS(=O)(=O)c2cccs2)cc1 do in these assays?
PAFAH2 inh: 13.8; pPAFAH inh: 38.5*; PAFAH1B3 inh: 18.2; PP5 primary: 1.5; Fh CTSL1 inh: 7.3; PAFAH1B2 inh: 2.7; pPAFAH FP conf: 12.4

How did CNc1ccc(/C=C(\CCC(=O)O)c2nc3ccccc3s2)cc1[N+](=O)[O-] do in these assays?
PAFAH2 inh: 14.6; pPAFAH inh: 48.8*; PAFAH1B3 inh: -2.2; PP5 primary: 0.7; Fh CTSL1 inh: 10.2; PAFAH1B2 inh: 95.8*; pPAFAH FP conf: 37.5*

Results for NC(=O)c1sc2nc3c(c(-c4ccco4)c2c1N)CCCC3 ?
PAFAH2 inh: -2.9; pPAFAH inh: 18.1; PAFAH1B3 inh: 3.1; PP5 primary: 2.4; Fh CTSL1 inh: 2.9; PAFAH1B2 inh: 5.6

How did Cc1ccc(NS(=O)(=O)c2csc(C(N)=O)c2)c(C)c1 do in these assays?
PAFAH2 inh: -3.0; pPAFAH inh: 36.4*; PAFAH1B3 inh: 5.9; PP5 primary: 2.2; Fh CTSL1 inh: 1.2; PAFAH1B2 inh: 6.9; pPAFAH FP conf: 19.5

What do the screens show for `N=C1SC(c2ccccc2)C(=O)N1c1ncc(Cc2ccccc2Cl)s1` (configuration not stated)?
PAFAH2 inh: 25.3; pPAFAH inh: 58.3*; PAFAH1B3 inh: -0.5; PP5 primary: -1.4; Fh CTSL1 inh: 0.9; PAFAH1B2 inh: 13.3; pPAFAH FP conf: 71.0*

What do the screens show for `CCCS(=O)(=O)c1c(S(=O)(=O)CCC)c2c(C)cccn2c1C(N)=O`?
PAFAH2 inh: -4.7; pPAFAH inh: 4.8; PAFAH1B3 inh: 2.5; PP5 primary: 1.1; Fh CTSL1 inh: -0.3; PAFAH1B2 inh: 3.6

Results for COc1cccc2cc(C(=O)CS(=O)(=O)c3ccc(C(C)(C)C)cc3)c(=O)oc12 ?
PAFAH2 inh: 15.0; pPAFAH inh: 52.4*; PAFAH1B3 inh: 3.7; PP5 primary: 1.2; Fh CTSL1 inh: -5.0; PAFAH1B2 inh: 41.8*; pPAFAH FP conf: 35.4*

What do the screens show for `COc1ccc(OC)c(NC(=O)COC(=O)c2ccc(-n3cnnn3)cc2)c1`?
PAFAH2 inh: 8.0; pPAFAH inh: 0.2; PAFAH1B3 inh: 10.2; PP5 primary: 2.1; Fh CTSL1 inh: -5.3; PAFAH1B2 inh: 3.8

How did C[C@H]1CN([C@@H](C)CO)C(=O)Cc2cc(NS(=O)(=O)c3ccc(Cl)cc3)ccc2O[C@@H]1CN(C)C(=O)Nc1cccc2ccccc12 do in these assays?
PAFAH2 inh: 15.8; pPAFAH inh: 48.6*; PAFAH1B3 inh: 12.8; PAFAH1B2 inh: 12.3; pPAFAH FP conf: 54.5*

What do the screens show for `Oc1ccc(-c2nc(-c3ccc(O)c(O)c3)cs2)cc1`?
PAFAH2 inh: 0.3; pPAFAH inh: 49.5*; PAFAH1B3 inh: -4.3; PP5 primary: 3.5; Fh CTSL1 inh: -1.2; PAFAH1B2 inh: -0.2; pPAFAH FP conf: 37.9*

How did CC(N=Cc1cccc(O)c1O)c1ccccc1 (configuration not stated) do in these assays?
PAFAH2 inh: 26.4; pPAFAH inh: 66.4*; PAFAH1B3 inh: 24.4; PP5 primary: 1.4; Fh CTSL1 inh: -2.6; PAFAH1B2 inh: 16.7; pPAFAH FP conf: 16.6

What do the screens show for `COc1ccc(C)cc1NC(=O)NNC(=O)c1cc2ccccc2cc1O`?
PAFAH2 inh: 2.6; pPAFAH inh: 48.4*; PAFAH1B3 inh: 33.8*; PP5 primary: 0.7; Fh CTSL1 inh: 1.5; PAFAH1B2 inh: 8.2; pPAFAH FP conf: 52.0*

How did COc1cc(C)c(C(=O)Oc2cc(C)c(C(=O)O)c(O)c2)c(O)c1 do in these assays?
PAFAH2 inh: -4.1; pPAFAH inh: 0.8; PAFAH1B3 inh: 12.4; PP5 primary: 2.9; Fh CTSL1 inh: -0.9; PAFAH1B2 inh: 8.7

What do the screens show for `Cc1ccc(NC(=O)c2ccc(C(=O)c3ccccc3)cc2)nc1`?
PAFAH2 inh: -1.9; pPAFAH inh: 0.6; PAFAH1B3 inh: 3.1; PP5 primary: 5.1; Fh CTSL1 inh: 1.4; PAFAH1B2 inh: 0.8

Results for Cc1ccc(S(=O)(=O)NCc2cccnc2)cc1C(=O)NC1CCCCC1 ?
PAFAH2 inh: 4.0; pPAFAH inh: 0.3; PAFAH1B3 inh: 6.2; PP5 primary: 2.3; Fh CTSL1 inh: -3.5; PAFAH1B2 inh: 4.6

What do the screens show for `CN(C)c1nc(SCC#N)nc(N2CCOCC2)n1`?
PAFAH2 inh: 3.2; pPAFAH inh: 7.0; PAFAH1B3 inh: 7.7; PP5 primary: -0.5; Fh CTSL1 inh: -6.3; PAFAH1B2 inh: 0.4

How did CCc1nc(-c2ccccc2)cc(=O)[nH]1 do in these assays?
PAFAH2 inh: 4.1; pPAFAH inh: 40.1*; PAFAH1B3 inh: 9.8; PP5 primary: -0.6; Fh CTSL1 inh: 3.3; PAFAH1B2 inh: -1.2; pPAFAH FP conf: 3.8

How did C=CC[C@@H]1C=C(C)C[C@H](C)C[C@H](OC)[C@H]2O[C@@](O)(C(=O)C(=O)N3CCCC[C@H]3C(=O)O[C@H](/C(C)=C/[C@@H]3CC[C@@H](O)[C@H](OC)C3)[C@H](C)[C@@H](O)CC1=O)[C@H](C)C[C@@H]2OC do in these assays?
pPAFAH inh: 2.7; PP5 primary: 3.8; Fh CTSL1 inh: 2.8

Results for CC1(C)CCC/C(=C\c2ccccc2)C1=O ?
PAFAH2 inh: 2.0; pPAFAH inh: 45.8*; PAFAH1B3 inh: 3.9; PP5 primary: 2.2; Fh CTSL1 inh: 1.3; PAFAH1B2 inh: 3.1; pPAFAH FP conf: 7.8

What do the screens show for `CC1(c2cccc(Br)c2)NC(=O)N(CC(=O)c2ccc3c(c2)OCCO3)C1=O` (configuration not stated)?
PAFAH2 inh: 1.9; pPAFAH inh: 37.6*; PAFAH1B3 inh: -1.1; PAFAH1B2 inh: 6.9; pPAFAH FP conf: 2.0

What do the screens show for `O=C1CCCN1C(=O)CSc1nnnn1-c1cccc(F)c1`?
PAFAH2 inh: 28.1; pPAFAH inh: -1.1; PAFAH1B3 inh: 13.0; PAFAH1B2 inh: 10.0
